Data on 22 compounds can be found in PubChem BioAssay.

The viability is a read-out of living cells in per cent, often relative to untreated cells. The term inhibition denotes the relative decrease from the control value, in per cent.

Molecules are shown by their SMILES. Several values for one entry are separate records, joined by “and”; a condition that tells them apart may be missing. Identical values can stand only once. Some compounds were tested as several samples or in several runs, with calls that do not always agree. Activity calls are given as the source filed them. Unless noted, the rule behind the calls is not given here.

The nature of assay [1]: hESC survival regulators, cell-based (AID 493140).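 Note: cells exposed to compounds for four days before counting.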 As to conditions: human embryonic stem cell survival screen; stronger effect = higher value.
Assay [2] in a line: liver-stage malaria parasite growth inhibition, primary screen, cell-based, HepG2, luciferase luminescence, HepG2 viability (AID 624349; in the data active = parasite load remaining mostly below about 12%, no sharp cut-off; inactive = mostly above about 10%;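 note: 100% = mean of DMSO negative control wells on the same plate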). The settings on record: P. berghei liver stage in HepG2, luciferase luminescence, concentration not given here; parasite load remaining: stronger effect = lower value; viability: measured here: HepG2 viability without parasites.
The nature of assay [3]: viability rescue of complex I mutant cybrids, primary screen, cell-based, galactose medium, ATP luminescence (AID 1645843;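 active = z-score of at least 1.8 in each of two replicates, scored against plate mean and spread of sample wells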;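 note: positive z means more ATP and so rescue of galactose-driven cybrid death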). The settings on record: complex I mutant cybrid cells, 72 h, stronger effect = higher value.
Assay [4] in a line: kinase inhibitors against Plasmodium liver-stage infection, cell-based, known kinase inhibitor set, luminescence, hepatoma host viability (AID 624392).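 Note: infected cells incubated roughly two days before readout.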 As to conditions: Plasmodium liver stage in hepatoma cells, luciferase luminescence, concentration not given here; liver cell % of control: measured here: host liver cell viability; parasite % of control: stronger effect = lower value.
The subject of assay [5] is Hepatitis C virus NS3 helicase. The assay can be described thus: HCV NS3 helicase inhibitors, primary screen, biochemical, fluorescence polarization, LOPAC1280 library (AID 687035; in the data active = inhibition above about 37%). The settings on record: Purified HCV NS3 helicase, Cy5-dT15 ssDNA binding fluorescence polarization; stronger effect = higher value; concentration not given here. For orientation: In fluorescence polarisation assays a small probe gives low polarisation when free and higher when bound to something large.

Assay [6] can be described thus: Cy5 fluorescence quenching or enhancement artefacts, artefact control for HCV NS3 helicase inhibitor project, biochemical, LOPAC1280 (AID 687037). As to conditions: Cy5-DNA-NS3h complex fluorescence interference counterscreen. A general note: Counterscreens check selectivity or assay interference.
Assay [7] is described as follows: phospholipid biosynthesis inhibitors in animal cells, primary screen, cell-based, LOPAC library, screen 4 (AID 1347384). The settings on record: phospholipid biosynthesis inhibition screen, at 10 µM.
Assay [8] has as its target NAD(+) hydrolase SARM1 (Homo sapiens) (UniProt Q6SZW1). The assay can be described thus: SARM1 TIR NADase inhibitors, cell lysate, NAD-Glo luminescence (AID 1508614;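 active = compound whose remaining NAD level is above about 45 nM, limit read from the data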;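 note: higher remaining NAD means stronger inhibition of SARM1 NADase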). As to conditions: SAM-TIR HEK293T lysate NADase, at 1 µM, stronger effect = higher value.
The nature of assay [9]: modulators of glucocorticoid suppression of NF-kB, cell-based, luciferase, IL-1B stimulus, dexamethasone (AID 624486).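 For percent of negative control (+Dex): 100% = mean signal of vehicle control wells on the plate.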 As to conditions: NF-kB luciferase reporter, IL-1B + dexamethasone, luminescence; percent of negative control (+Dex): actives lie on both sides, concentration not given here; z-score: measured here: IL-1B alone, no Dex.
A short description of assay [10]: kinase inhibitors altering Pseudomonas killing of worms, whole organism (AID 651566).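 Note: tested at 14 µM; sign flipped so higher z means a lower ratio.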 As to conditions: C. elegans killed by P. aeruginosa, survival ratio.
Assay [11] is described as follows: activators of macrophage pro-inflammatory response, cell-based, murine, luminescence (AID 652131). The settings on record: murine macrophage pro-inflammatory reporter, stronger effect = higher value.
Assay [12] can be described thus: inhibitors of Cryptococcus chitosan production, flow cytometry, Cibacron Brilliant Red staining (AID 1347148).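 Note: compound exposure lasted three days at 37 degrees C.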 The settings on record: Cryptococcus neoformans chitosan, stronger effect = lower value; at 10 µM unless noted.
A short description of assay [13]: circadian clock period modulators, cell-based, LOPAC library, luminescence reporter (AID 2774).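 Note: values are relative to mean of DMSO wells on each plate.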 The settings on record: circadian reporter cells, at 7 µM, actives lie on both sides.
Assay [14] is described as follows: LFS_MB_1R medulloblastoma cell growth inhibition, synergistic combos for chromothripsis tumors, cisplatin or BGB combos (AID 1671452; in the data active = inhibition above about 80%;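 note: cells exposed for 96 hours before readout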). As to conditions: LFS_MB_1R medulloblastoma cells, stronger effect = higher value.
Assay [15] in a line: CRL2098 osteosarcoma cell growth inhibition, synergistic combos for chromothripsis tumors, BGB or cisplatin IC20 combos (AID 1671454; in the data active = inhibition above about 80%;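 note: cells exposed for 96 h before readout; 0% = vehicle DMSO and 100% = killing by high DMSO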). The settings on record: CRL2098 osteosarcoma cells, drug combinations, stronger effect = higher value.
A short description of assay [16]: HD-MB03 medulloblastoma cell growth inhibition, synergistic combos for chromothripsis tumors, BGB or cisplatin IC20 combos (AID 1671455; in the data active = inhibition above about 83%;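 note: 0% = vehicle DMSO and 100% = high DMSO as cytotoxic control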). The settings on record: HD-MB03 medulloblastoma cells, stronger effect = higher value.
The nature of assay [17]: UWB1.289 ovarian carcinoma cell growth inhibition, synergistic combos for chromothripsis tumors, BGB or cisplatin combos (AID 1671456; in the data active = inhibition above about 80%;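 note: cells exposed to compound for four days; 0% = vehicle DMSO and 100% = killing by high DMSO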). The settings on record: UWB1.289 ovarian carcinoma cells, stronger effect = higher value.
Assay [18] can be described thus: LFS_MB_2R medulloblastoma cell growth inhibition, synergistic combos for chromothripsis tumors, cisplatin combos (AID 1671457; in the data active = inhibition above about 80%;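 note: cells exposed to compound for four days before readout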). As to conditions: LFS_MB_2R medulloblastoma cells, stronger effect = higher value.
Assay [19] is described as follows: UWB1.289_BRCA1 ovarian cancer growth, cell-based, BGB or cisplatin combinations (AID 1671459; in the data active = inhibition above about 80%). As to conditions: UWB1.289 BRCA1 ovarian carcinoma, drug combinations, stronger effect = higher value.
Assay [20] is described as follows: human astrocyte viability loss, single and combined drugs, cytotoxicity control for chromothriptic childhood tumor combination screen, cell-based, BGB or cisplatin IC20 combos (AID 1671460; in the data active = inhibition above about 80%;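 note: cells exposed to compounds for 96 hours before viability readout; 0% = vehicle and 100% = killing control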). The settings on record: Human astrocytes, drug combinations, stronger effect = higher value.
Where [21] appears, read: measured here: combination with cisplatin, at 0.5 µM.
The mark [22] stands for this setting: measured here: combination with cisplatin, at 5 µM.

Sequence of NAD(+) hydrolase SARM1 (Homo sapiens) (Q6SZW1 whole entry, looked up): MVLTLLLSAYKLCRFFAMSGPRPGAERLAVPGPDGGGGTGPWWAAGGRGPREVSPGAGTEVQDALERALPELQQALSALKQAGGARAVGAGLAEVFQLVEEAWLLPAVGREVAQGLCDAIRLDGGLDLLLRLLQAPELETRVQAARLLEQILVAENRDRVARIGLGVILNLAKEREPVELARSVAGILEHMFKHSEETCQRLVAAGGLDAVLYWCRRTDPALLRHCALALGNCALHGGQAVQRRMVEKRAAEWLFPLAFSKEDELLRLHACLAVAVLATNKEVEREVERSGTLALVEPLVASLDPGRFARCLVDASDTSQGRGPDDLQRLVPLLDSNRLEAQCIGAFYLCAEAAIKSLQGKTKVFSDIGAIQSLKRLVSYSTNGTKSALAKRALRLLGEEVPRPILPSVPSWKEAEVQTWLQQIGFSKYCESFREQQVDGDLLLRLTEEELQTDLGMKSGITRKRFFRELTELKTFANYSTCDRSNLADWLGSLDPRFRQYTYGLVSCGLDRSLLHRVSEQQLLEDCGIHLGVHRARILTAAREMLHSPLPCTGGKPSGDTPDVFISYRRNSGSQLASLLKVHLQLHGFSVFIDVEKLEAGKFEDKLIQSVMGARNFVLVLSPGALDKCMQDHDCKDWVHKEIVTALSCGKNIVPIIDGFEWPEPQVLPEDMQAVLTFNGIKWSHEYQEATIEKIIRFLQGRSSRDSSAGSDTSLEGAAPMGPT

With `CN(C(Cc1ccc(OS(=O)(=O)c2cccc3cnccc23)cc1)C(=O)N1CCN(c2ccccc2)CC1)S(=O)(=O)c1cccc2cnccc12` (stereo unspecified), the survival in assay [1] is 94.6 (inactive).

As for `C=CC[N+]1([C@H]2C[C@H]3[C@@H]4CC[C@H]5C[C@H](O)[C@@H](N6CCOCC6)C[C@]5(C)[C@H]4CC[C@]3(C)[C@H]2OC(C)=O)CCCC1`, in assay [2], the parasite load remaining is 25.4% (inactive) and the viability is 138%. Further, the z-score in assay [3] was 0.25 (inactive).

Consider `COc1ccc2c(c1)c(C1=C(c3c[nH]c4ccccc34)C(=O)NC1=O)cn2CCCN(C)C`, for which, in assay [2], the parasite load remaining was 27.6% (inactive) and the viability is 93.9%.

On to `CS(=O)(=O)c1ccc(C(=O)Nc2ccc(Cl)c(-c3ccccn3)c2)c(Cl)c1`, for which, in assay [3], the z-score is 0.355 (inactive).

For `CCN(CCO)CCCOc1ccc2c(Nc3cc(CC(=O)Nc4cccc(F)c4)[nH]n3)ncnc2c1`, the parasite % of control in assay [4] is 144% (inactive) and 137% (inactive) and 97.1% (inactive).

Take `CN1CC(=O)NC1=NC(=O)Nc1cccc(Cl)c1`: the inhibition in assay [5] is -2% (inactive). The fluorescence ratio (interference) in [6] is 1 (inactive). Also, the compound was called inactive in [7].

With `O=C1NC(=O)/C(=C/c2cccc(C(F)(F)F)c2)S1`, in assay [2], the parasite load remaining is 38.3% (inactive) and the viability worked out at 85%.

Regarding `O=C(Nc1cc(Cl)cc2c1[nH]c1cnccc12)c1cccnc1`, in assay [2], the parasite load remaining was 33.8% (inactive) and the viability stood at 87.1%.

As to `C[C@H]1[C@H](O)O[C@@H]2O[C@@]3(C)CC[C@H]4[C@H](C)CC[C@@H]1[C@@]24OO3`, the remaining NAD in assay [8] was 10 nM (inactive).

As to `N#Cc1c(NC(=O)c2cccc3ccccc23)sc2c1CCCC2`, in [2], the parasite load remaining was 47.8% (inactive) and the viability is 98%. For the same compound, in assay [4], the liver cell % of control turned out to be 69% and the parasite % of control was 217% (inactive). For the same compound, in [9], the percent of negative control (+Dex) is 130% (inactive) and the z-score stood at 1.48. For the same compound, the z-score in assay [10] is -1.07 (inactive). In assay [11], the z-score is -1.04 (inactive).

Turning to `COC(=O)c1ccc2c(C(=Nc3ccc(N(C)C(=O)CN4CCN(C)CC4)cc3)c3ccccc3)c(O)[nH]c2c1`, in assay [4], the liver cell % of control is 156% and 81.4% and 93.4%; the parasite % of control is 197% (inactive) and 560% (inactive) and 349% (inactive).

As for `COc1ccc2c(c1)CC[C@@H]1[C@@H]2CC[C@]2(C)[C@@H](NCCCCCCN3C(=O)C=CC3=O)CC[C@@H]12`, in assay [12], the fold fluorescence was 12.8 [at 107.6 µM] (inactive).

In the case of `Clc1ccc(COC(Cn2ccnc2)c2ccc(Cl)cc2Cl)c(Cl)c1` (stereo unspecified), the survival in assay [1] is 33.8 (inactive).

For the compound `CC1(C)CCC2=C(O1)c1ccccc1C(=O)C2=O`, in [13], the period change was -0.24 h (inactive). Moreover, the inhibition is -5% (inactive) in assay [5]; -13.2% (inactive) and 14.9% (inactive) in assay [14] (at 0.5 µM); -55.4% and -11.7% in assay [14] (measured here: combination with BGB IC40, at 0.05 µM); -25.3% and 44% in assay [14] (setting [21]); 96.9% and 102% in assay [14] (setting [22]); -39.7% (inactive) and -32.9% (inactive) in assay [15] (at 0.5 µM). The inhibition in [15] (measured here: combination with BGB at IC20, at 0.5 µM) was -38.5% and -7.72%; in assay [15] (measured here: combination with cisplatin at IC20, at 0.5 µM), -39.4% and -35%; in [16] (at 0.5 µM), -12.2% (inactive) and -9.16% (inactive); in assay [16] (measured here: combo with BGB at IC20, at 0.5 µM), 5.55% and -5.28%; in assay [16] (measured here: combo with cisplatin at IC20, at 0.5 µM), -34.7% and -19.2%; in assay [17] (at 0.5 µM), 12.3% (inactive) and 6.12% (inactive). The inhibition in assay [17] (measured here: inhibition with BGB combination, at 0.05 µM) is -2.17% and 7.32%; in [17] (measured here: inhibition with cisplatin combination, at 0.05 µM) it was -10.2% and -8.62%; in [18] (at 0.5 µM), -21.3% (inactive) and -12.9% (inactive); in assay [18] (setting [21]), -28.3% and -6.61%; in assay [18] (setting [22]) it was 89.1% and 88.9%; in assay [19] (BGB combination, concentration series, at 5 µM), 128% and 124%. The inhibition is 0.6% (inactive) and 6.57% (inactive) in assay [19] (at 0.5 µM); 129% and 128% in [19] (cisplatin combination, concentration series, at 5 µM); 16.9% (inactive) and 14.6% (inactive) in assay [20] (at 0.5 µM); 23.9% and 15.8% in assay [20] (measured here: combo with BGB IC20, at 0.5 µM); 20.7% and 18.1% in assay [20] (measured here: combo with cisplatin IC20, at 0.5 µM). For the same compound, the fluorescence ratio (interference) in assay [6] is 1 (inactive). Further, in [12], the fold fluorescence was 9.76 [at 206.4 µM] (inactive). For the same compound, the compound was called inactive in assay [7]. In assay [3], the z-score is -1.29 (inactive).

Consider `Nc1nc(Nc2ccc(S(N)(=O)=O)cc2)nn1C(=O)c1c(F)cccc1F`, for which, in assay [2], the parasite load remaining is 42.7% (inactive) and the viability turned out to be 170%. In addition, in assay [4], the liver cell % of control was 60.7% and 62.5% and 90.9%; the parasite % of control is 8.09% (inactive) and 28.9% (inactive) and 97.5% (inactive).

For the compound `COc1cc2nccc(Oc3ccc(NC(=O)Nc4cc(C)on4)c(Cl)c3)c2cc1OC`, in [2], the parasite load remaining is 25.6% (inactive) and the viability is 70.1%.

As for `Cc1ccc(F)c(NC(=O)Nc2ccc(-c3cccc4[nH]nc(N)c34)cc2)c1`, in assay [4], the liver cell % of control was 57% and 72.1% and 102%; the parasite % of control is 112% (inactive) and 141% (inactive) and 35.1% (inactive).

`N#CCNC(=O)c1ccc(-c2ccnc(Nc3ccc(N4CCOCC4)cc3)n2)cc1`: in assay [4], the liver cell % of control was 71.7% and 64% and 76%; the parasite % of control was 0.479% (inactive) and 0.449% (inactive) and 0.525% (active).

`CC(C)=CCC/C(C)=C/CC/C(C)=C/CSc1ccccc1C(=O)O`: the period change in [13] was -0.01 h (inactive).

Consider `COc1cc2ncnc(Nc3cccc(Cl)c3)c2cc1OC`, for which the period change in assay [13] is 0.545 h (inactive). The survival in assay [1] is 138 (inactive). For the same compound, in assay [5], the inhibition is 0% (inactive). Moreover, the fluorescence ratio (interference) in assay [6] is 1 (inactive). The fold fluorescence in [12] was 5.72 [at 142 µM] (inactive). For the same compound, the result in assay [7] was inactive.

For `CNc1nccc(-c2cccnc2Oc2cc(C(=O)Nc3cccc(C(F)(F)F)c3)ccc2C)n1`, in assay [4], the liver cell % of control was 245% and 255% and 102%; the parasite % of control was 0.405% (inactive) and 0.413% (active) and 75.6% (inactive).

For the compound `CC(=O)Oc1cc2c(s1)CCN(C(C(=O)C1CC1)c1ccccc1F)C2` (stereo unspecified), in assay [8], the remaining NAD was 10 nM (inactive).
